# Data taken from PubChem BioAssay (Tox21).
# Results filed as inconclusive are left out. Calls of active or inactive are those of the source. Calls follow the shape of the dose curve; as a rule, active = well fitted cell-killing curve with a large enough effect in the repeat runs; inconclusive = weak or mixed curves, or effect the other way; inactive = flat fitted curve, though single readings scatter.
# Experiment: qHTS assay to identify small molecule antagonists of the estrogen receptor alpha (ER-alpha) signaling pathway using the BG1 cell line in the presence of 0.1 nM 17-beta-estradiol - cell viability counter screen (AID 1259241); also: nearly all actives have a fitted effect of over 40% in size
# Conditions: VM7Luc4E2 (BG1) viability, CellTiter-Fluor protease, 22 h, 0.1 nM estradiol agonist added; series mostly up to 92.4 µM; activity change, negative = cytotoxicity: at the top concentration
# Description: National Center for Advancing Translational Sciences [NCATS]
# NIH Chemical Genomics Center [NCGC]
# U.S. Environmental Protection Agency [EPA]
# National Institutes of Environmental Health Sciences [NIEHS]
# National Toxicology Program [NTP]
# U.S. Food and Drug Administration [FDA]
# Estrogen receptor (ER), a member of the nuclear hormone receptor plays an important role in development, metabolic homeostasis and reproduction. Two subtypes of ER, ER-alpha and ER-beta, have similar expression patterns with some uniqueness in both types. Endocrine disrupting chemicals (EDCs) and their interactions with steroid hormone receptors like ER causes disruption of normal endocrine function. Therefore, it is important to understand the effect of environmental chemicals in ER signaling pathway. For identifying ER antagonists, VM7Luc4E2 cell line was used to screen against Tox21 compound libraries.
# VM7Luc4E2 cell line (provided by Denison MS, University of California) endogenously express full-length ER-alpha and is stably transfected with a plasmid containing four estrogen responsive elements (ERE) upstream of a luciferase reporter gene. The current screening for identification of ER-alpha inhibitors against Tox21 compound libraries used lower concentration (0.1 nM) of 17beta-Estradiol as a stimulator. The cytotoxicity of the Tox21 compound libraries against VM7Luc4E2 cell line was tested by measuring live-cell protease activity using CellTiter-Fluor assay in the same wells.
# Tox21 Assay Protocol Summary:
# VM7Luc4E2 cells were cultured in phenol red free assay medium containing 10% charcoal stripped FBS for 5 days prior to the assay. The cells were dispensed at 4,000 cells/well in 4 uL of assay medium into white wall/solid-bottom 1536-well plates (Corning Life Sciences, Corning, NY) using a Multidrop Combi (ThermoFisher Scientific, Waltham, MA) dispenser. After the assay plates were incubated at 37C and 5% CO2 for 24 hr, 23 nL of compounds dissolved in DMSO, positive controls or DMSO only was transferred to the assay plates by a Pintool station (Kalypsys, San Diego, CA). The transfer of compounds was followed by the addition of 1 uL of 0.1 nM (final concentration) agonist (17beta-Estradiol)/assay medium using a Flying Reagent Dispenser (FRD, Aurora Discovery, San Diego, CA). The plates were incubated at 37C and 5% CO2 for 22 hr. For cytotoxicity assay, 1 uL of CellTiter-Fluor reagent (Promega Corporation, Madison, WI) was added to each well using the FRD and after 30 min incubation at 37C and 5% CO2, The fluorescence intensity was measured using ViewLux plate reader (PerkinElmer, Shelton, CT).
# % is scaled to controls: 0 for no effect and ±100 for the full control effect; potency is read from the fitted curve at half-maximal effect.
Structure (SMILES),"activity change, negative = cytotoxicity",Potency
CCC(Cl)CCl (stereo not given),11% (inactive),
O=S1OC[C@@H]2[C@H](CO1)[C@]1(Cl)C(Cl)=C(Cl)[C@@]2(Cl)C1(Cl)Cl (stereo not given in full),0.623% (inactive),
Clc1ccc(C(OCCN2CCCCC2)c2ccccc2)cc1 (stereo not given),-24.9% [at 42.5 µM] (inactive),
N#CCc1ccccc1,18.8% (inactive),
CC(C)(C)c1cc([N+](=O)[O-])cc([N+](=O)[O-])c1O,,13.6 µM (active)
O=C(O)C1(c2ccc3c(c2)OC[C@H](Cc2ccc(-c4ccccc4)cc2)[C@H]3O)CCCC1,2.6% (inactive),
CC1Sc2c(C(=O)O)c(=O)c3cc(F)c(N4CCNCC4)cc3n21 (stereo not given),0% [at 42.5 µM] (inactive),
O=C(C(Cl)(Cl)Cl)C(Cl)(Cl)Cl,5.95% (inactive),
CCCCCCCCCCOC(=O)c1ccccc1C(=O)OCCCCCCCCCC,14.9% (inactive),
COP(=O)(OC)O/C(=C/Cl)c1cc(Cl)c(Cl)cc1Cl,2.98% (inactive),
CC(Cl)C(C)Cl (stereo not given),-9.14% (inactive),
O=S(=O)(O)C(F)(F)C(F)(F)C(F)(F)C(F)(F)F,-2.81% (inactive),
CC/C(=N\OC/C=C/Cl)C1=C(O)CC(C2CCOCC2)CC1=O (stereo not given),4.75% (inactive),
Cc1ccccc1C(=O)Nc1cccc(OC(C)C)c1,-3.72% (inactive),
CC(C)=CCOc1c2occc2cc2ccc(=O)oc12,1.44% [at 42.5 µM] (inactive),
C[C@H]1CNCCc2ccc(Cl)cc21,-6.42% [at 42.5 µM] (inactive),
CCO[C@H]1O[C@@H]2OC3(C)CC[C@H]4[C@H](C)CC[C@@H]([C@H]1C)[C@@]24OO3,0.29% [at 42.5 µM] (inactive),
CC(C)(OO)c1ccccc1,0.405% (inactive),
COc1c(C(C)(C)C)cc([N+](=O)[O-])c(C)c1[N+](=O)[O-],13% (inactive),
O=Cc1ccc(Cl)cc1Cl,-10.9% (inactive),

Structure (SMILES),"activity change, negative = cytotoxicity",Potency
O=C(O)COc1ccc(Cl)cc1,7.22% (inactive),
CCCCCC[N+](=O)[O-],8.7% (inactive),
S=C=NCc1ccccc1,8.71% (inactive),
NC(=O)C(Cl)(Cl)Cl,10.4% (inactive),
CN(C)c1ccc(N(C)C)cc1,,61.3 µM (active)
COc1cc(CC(C)N)cc2c1OCO2 (stereo not given),0.509% (inactive),
Oc1ccc(Cl)c(Cl)c1Cl,-8.25% (inactive),
C=CC(=O)OC,-2.8% (inactive),
C[C@@H]1CC[C@H]2[C@@H](C)C(=O)O[C@@H]3O[C@@]4(C)CC[C@@H]1[C@]32OO4,6.08% [at 42.5 µM] (inactive),
Cc1ccc2ccccc2c1,18.7% (inactive),
O=C1NCN(c2ccccc2)C12CCN(CCCOc1ccc(F)cc1)CC2,-25.8% [at 42.5 µM] (inactive),
COC(C)(C)CCC[C@H](C)C/C=C/C(C)=C/C(=O)OC(C)C,-8.08% (inactive),
C=CC(=O)OC(C)(C)C,9.53% (inactive),
O=C(NC(=O)c1c(F)cccc1F)Nc1cc(Cl)c(Oc2ncc(C(F)(F)F)cc2Cl)c(Cl)c1,-5.59% (inactive),
O=C(CBr)c1ccccc1,3.92% (inactive),
CC(C)N(C(=O)COc1nnc(C(F)(F)F)s1)c1ccc(F)cc1,0.208% (inactive),
O=S(=O)(Cl)c1ccccc1,6.34% (inactive),
ClCCCCBr,6.64% (inactive),
CCCCCCCCOC(=O)c1ccc(C(=O)OCCCCCCCC)c(C(=O)OCCCCCCCC)c1,6.93% (inactive),
COC(N)=O,3.22% (inactive),
